Tests used:
Assay in all cases: log2 ratio of Biotin-Ahx-Ub-VS probe labelling (fragment/DMSO); higher = less target engagement (more negative = stronger competition), active = hit call of the paper (q ≤ 0.05, log2 ratio ≤ -1)
Conditions in all cases: compound concentration: 200 uM; treatment time: 3 h
USP34 = USP34 (UniProt Q70CQ2)
Outline: (§1)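 Triplicate samples of HEK293T lysate, 495 µg each, received fragment at 200 µM or vehicle for 3 h, followed by Biotin-Ahx-Ub-VS (0.5 µM final) for 1 h. After NeutrAvidin enrichment of labelled DUBs and LysC/trypsin digestion, peptides were run by diaPASEF LC-MS/MS. The values are average log2 fragment/vehicle ratios from global-median-normalised Spectronaut label-free quantities, tested by unpaired t-test on proteins having ≥2 unique peptides.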

USP36 = biological target: T1, USP36 (UniProt Q9P275)
T1 sequence (whole entry): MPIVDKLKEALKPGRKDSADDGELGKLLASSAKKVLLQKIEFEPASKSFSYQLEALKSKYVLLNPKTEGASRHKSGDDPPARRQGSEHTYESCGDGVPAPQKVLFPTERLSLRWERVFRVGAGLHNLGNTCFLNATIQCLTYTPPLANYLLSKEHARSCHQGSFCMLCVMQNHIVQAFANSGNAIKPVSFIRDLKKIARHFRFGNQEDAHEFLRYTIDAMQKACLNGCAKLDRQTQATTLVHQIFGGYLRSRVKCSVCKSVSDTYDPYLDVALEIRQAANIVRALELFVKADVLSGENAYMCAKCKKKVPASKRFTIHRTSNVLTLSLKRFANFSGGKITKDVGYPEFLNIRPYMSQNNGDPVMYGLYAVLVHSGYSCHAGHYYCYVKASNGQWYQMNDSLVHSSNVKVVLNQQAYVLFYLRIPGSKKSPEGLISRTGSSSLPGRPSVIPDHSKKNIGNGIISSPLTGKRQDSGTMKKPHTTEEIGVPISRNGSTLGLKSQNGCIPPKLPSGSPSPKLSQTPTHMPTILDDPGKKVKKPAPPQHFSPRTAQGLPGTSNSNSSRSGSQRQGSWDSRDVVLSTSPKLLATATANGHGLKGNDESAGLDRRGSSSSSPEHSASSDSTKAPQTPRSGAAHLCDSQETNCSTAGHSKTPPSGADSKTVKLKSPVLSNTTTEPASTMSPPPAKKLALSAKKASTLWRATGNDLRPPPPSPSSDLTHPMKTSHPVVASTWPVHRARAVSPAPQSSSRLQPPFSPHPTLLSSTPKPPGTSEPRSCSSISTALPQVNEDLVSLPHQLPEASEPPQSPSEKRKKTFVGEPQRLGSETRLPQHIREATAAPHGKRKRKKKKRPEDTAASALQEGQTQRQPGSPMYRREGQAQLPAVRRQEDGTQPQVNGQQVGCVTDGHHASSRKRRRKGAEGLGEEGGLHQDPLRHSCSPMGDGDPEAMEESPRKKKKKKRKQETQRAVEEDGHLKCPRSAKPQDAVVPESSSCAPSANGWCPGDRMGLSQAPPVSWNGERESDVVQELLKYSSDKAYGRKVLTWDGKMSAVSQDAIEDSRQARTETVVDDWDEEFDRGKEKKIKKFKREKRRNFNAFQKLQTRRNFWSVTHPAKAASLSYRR
Outline: as §1

USP38 = biological target: T2, USP38 (UniProt Q8NB14)
T2 sequence (whole entry): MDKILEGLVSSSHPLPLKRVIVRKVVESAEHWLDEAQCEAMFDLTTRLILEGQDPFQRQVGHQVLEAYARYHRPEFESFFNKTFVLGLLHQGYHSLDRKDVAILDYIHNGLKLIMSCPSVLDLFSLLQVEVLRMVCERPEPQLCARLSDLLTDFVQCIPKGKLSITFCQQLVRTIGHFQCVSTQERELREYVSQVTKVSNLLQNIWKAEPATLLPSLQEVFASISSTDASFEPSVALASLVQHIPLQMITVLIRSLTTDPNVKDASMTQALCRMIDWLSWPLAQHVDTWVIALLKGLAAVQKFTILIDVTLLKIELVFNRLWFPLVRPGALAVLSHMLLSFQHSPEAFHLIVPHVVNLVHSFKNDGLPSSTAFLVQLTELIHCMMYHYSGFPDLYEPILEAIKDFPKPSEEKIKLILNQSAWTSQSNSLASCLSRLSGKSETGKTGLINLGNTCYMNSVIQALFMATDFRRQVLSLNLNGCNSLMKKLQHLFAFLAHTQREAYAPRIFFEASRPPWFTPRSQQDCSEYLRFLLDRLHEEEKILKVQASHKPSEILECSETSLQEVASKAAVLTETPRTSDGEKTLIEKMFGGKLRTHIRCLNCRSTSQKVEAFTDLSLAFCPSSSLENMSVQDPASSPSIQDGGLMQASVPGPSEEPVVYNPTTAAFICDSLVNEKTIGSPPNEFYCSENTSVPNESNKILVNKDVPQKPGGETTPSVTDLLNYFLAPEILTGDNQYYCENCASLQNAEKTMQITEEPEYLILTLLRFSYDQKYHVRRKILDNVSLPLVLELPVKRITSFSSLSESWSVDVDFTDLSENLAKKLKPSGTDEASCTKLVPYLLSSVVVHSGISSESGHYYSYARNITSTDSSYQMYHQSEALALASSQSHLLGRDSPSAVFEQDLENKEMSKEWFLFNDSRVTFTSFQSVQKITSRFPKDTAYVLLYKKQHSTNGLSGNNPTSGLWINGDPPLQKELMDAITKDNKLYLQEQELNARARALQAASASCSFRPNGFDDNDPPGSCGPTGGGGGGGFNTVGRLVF
Outline: as §1

USP39 = biological target: T3, USP39 (UniProt Q53GS9)
T3 sequence (whole entry): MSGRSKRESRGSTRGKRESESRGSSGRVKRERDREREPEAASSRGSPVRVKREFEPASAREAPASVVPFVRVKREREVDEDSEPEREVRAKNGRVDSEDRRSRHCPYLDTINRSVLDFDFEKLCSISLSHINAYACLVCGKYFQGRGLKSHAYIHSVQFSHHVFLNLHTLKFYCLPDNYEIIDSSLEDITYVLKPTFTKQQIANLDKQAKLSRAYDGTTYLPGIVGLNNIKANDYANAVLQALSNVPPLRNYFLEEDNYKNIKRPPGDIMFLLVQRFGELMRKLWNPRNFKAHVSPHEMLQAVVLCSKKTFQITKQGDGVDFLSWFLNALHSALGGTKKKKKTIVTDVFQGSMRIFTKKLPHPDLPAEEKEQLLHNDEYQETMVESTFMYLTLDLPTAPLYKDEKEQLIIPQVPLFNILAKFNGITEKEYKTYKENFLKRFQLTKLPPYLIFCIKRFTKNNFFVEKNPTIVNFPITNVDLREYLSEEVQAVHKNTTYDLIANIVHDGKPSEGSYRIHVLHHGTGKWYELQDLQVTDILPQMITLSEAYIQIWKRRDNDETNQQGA
Outline: as §1

USP4 = biological target: T4, USP4 (UniProt Q13107)
T4 sequence (whole entry): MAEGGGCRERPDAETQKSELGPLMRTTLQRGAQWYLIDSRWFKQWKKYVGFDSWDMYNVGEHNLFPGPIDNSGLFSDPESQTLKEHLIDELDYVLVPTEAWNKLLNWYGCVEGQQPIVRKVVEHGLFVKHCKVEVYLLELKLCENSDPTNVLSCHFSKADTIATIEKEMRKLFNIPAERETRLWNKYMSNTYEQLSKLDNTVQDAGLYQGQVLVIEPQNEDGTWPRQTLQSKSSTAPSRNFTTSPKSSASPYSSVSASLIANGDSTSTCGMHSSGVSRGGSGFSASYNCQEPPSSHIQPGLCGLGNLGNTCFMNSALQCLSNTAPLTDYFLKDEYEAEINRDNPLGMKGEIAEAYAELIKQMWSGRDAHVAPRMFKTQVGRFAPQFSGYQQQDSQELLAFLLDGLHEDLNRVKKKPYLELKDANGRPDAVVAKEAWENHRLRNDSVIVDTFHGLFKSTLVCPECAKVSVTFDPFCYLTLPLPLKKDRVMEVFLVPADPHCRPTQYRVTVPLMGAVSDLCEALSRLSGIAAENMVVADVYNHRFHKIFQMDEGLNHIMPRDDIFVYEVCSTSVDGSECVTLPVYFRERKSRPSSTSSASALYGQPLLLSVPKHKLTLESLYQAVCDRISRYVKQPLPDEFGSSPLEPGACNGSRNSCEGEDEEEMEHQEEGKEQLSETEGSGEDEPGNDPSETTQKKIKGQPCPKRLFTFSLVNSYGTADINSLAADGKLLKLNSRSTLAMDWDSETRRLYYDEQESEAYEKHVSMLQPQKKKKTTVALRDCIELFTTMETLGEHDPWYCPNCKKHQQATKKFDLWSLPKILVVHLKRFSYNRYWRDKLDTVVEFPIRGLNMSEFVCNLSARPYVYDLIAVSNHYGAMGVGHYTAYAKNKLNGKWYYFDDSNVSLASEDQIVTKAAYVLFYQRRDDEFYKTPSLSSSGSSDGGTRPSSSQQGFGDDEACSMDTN
Outline: as §1

Measured: log2 ratio of Biotin-Ahx-Ub-VS probe labelling

Chain of USP34 (Q70CQ2 whole entry, the tested form may be a part): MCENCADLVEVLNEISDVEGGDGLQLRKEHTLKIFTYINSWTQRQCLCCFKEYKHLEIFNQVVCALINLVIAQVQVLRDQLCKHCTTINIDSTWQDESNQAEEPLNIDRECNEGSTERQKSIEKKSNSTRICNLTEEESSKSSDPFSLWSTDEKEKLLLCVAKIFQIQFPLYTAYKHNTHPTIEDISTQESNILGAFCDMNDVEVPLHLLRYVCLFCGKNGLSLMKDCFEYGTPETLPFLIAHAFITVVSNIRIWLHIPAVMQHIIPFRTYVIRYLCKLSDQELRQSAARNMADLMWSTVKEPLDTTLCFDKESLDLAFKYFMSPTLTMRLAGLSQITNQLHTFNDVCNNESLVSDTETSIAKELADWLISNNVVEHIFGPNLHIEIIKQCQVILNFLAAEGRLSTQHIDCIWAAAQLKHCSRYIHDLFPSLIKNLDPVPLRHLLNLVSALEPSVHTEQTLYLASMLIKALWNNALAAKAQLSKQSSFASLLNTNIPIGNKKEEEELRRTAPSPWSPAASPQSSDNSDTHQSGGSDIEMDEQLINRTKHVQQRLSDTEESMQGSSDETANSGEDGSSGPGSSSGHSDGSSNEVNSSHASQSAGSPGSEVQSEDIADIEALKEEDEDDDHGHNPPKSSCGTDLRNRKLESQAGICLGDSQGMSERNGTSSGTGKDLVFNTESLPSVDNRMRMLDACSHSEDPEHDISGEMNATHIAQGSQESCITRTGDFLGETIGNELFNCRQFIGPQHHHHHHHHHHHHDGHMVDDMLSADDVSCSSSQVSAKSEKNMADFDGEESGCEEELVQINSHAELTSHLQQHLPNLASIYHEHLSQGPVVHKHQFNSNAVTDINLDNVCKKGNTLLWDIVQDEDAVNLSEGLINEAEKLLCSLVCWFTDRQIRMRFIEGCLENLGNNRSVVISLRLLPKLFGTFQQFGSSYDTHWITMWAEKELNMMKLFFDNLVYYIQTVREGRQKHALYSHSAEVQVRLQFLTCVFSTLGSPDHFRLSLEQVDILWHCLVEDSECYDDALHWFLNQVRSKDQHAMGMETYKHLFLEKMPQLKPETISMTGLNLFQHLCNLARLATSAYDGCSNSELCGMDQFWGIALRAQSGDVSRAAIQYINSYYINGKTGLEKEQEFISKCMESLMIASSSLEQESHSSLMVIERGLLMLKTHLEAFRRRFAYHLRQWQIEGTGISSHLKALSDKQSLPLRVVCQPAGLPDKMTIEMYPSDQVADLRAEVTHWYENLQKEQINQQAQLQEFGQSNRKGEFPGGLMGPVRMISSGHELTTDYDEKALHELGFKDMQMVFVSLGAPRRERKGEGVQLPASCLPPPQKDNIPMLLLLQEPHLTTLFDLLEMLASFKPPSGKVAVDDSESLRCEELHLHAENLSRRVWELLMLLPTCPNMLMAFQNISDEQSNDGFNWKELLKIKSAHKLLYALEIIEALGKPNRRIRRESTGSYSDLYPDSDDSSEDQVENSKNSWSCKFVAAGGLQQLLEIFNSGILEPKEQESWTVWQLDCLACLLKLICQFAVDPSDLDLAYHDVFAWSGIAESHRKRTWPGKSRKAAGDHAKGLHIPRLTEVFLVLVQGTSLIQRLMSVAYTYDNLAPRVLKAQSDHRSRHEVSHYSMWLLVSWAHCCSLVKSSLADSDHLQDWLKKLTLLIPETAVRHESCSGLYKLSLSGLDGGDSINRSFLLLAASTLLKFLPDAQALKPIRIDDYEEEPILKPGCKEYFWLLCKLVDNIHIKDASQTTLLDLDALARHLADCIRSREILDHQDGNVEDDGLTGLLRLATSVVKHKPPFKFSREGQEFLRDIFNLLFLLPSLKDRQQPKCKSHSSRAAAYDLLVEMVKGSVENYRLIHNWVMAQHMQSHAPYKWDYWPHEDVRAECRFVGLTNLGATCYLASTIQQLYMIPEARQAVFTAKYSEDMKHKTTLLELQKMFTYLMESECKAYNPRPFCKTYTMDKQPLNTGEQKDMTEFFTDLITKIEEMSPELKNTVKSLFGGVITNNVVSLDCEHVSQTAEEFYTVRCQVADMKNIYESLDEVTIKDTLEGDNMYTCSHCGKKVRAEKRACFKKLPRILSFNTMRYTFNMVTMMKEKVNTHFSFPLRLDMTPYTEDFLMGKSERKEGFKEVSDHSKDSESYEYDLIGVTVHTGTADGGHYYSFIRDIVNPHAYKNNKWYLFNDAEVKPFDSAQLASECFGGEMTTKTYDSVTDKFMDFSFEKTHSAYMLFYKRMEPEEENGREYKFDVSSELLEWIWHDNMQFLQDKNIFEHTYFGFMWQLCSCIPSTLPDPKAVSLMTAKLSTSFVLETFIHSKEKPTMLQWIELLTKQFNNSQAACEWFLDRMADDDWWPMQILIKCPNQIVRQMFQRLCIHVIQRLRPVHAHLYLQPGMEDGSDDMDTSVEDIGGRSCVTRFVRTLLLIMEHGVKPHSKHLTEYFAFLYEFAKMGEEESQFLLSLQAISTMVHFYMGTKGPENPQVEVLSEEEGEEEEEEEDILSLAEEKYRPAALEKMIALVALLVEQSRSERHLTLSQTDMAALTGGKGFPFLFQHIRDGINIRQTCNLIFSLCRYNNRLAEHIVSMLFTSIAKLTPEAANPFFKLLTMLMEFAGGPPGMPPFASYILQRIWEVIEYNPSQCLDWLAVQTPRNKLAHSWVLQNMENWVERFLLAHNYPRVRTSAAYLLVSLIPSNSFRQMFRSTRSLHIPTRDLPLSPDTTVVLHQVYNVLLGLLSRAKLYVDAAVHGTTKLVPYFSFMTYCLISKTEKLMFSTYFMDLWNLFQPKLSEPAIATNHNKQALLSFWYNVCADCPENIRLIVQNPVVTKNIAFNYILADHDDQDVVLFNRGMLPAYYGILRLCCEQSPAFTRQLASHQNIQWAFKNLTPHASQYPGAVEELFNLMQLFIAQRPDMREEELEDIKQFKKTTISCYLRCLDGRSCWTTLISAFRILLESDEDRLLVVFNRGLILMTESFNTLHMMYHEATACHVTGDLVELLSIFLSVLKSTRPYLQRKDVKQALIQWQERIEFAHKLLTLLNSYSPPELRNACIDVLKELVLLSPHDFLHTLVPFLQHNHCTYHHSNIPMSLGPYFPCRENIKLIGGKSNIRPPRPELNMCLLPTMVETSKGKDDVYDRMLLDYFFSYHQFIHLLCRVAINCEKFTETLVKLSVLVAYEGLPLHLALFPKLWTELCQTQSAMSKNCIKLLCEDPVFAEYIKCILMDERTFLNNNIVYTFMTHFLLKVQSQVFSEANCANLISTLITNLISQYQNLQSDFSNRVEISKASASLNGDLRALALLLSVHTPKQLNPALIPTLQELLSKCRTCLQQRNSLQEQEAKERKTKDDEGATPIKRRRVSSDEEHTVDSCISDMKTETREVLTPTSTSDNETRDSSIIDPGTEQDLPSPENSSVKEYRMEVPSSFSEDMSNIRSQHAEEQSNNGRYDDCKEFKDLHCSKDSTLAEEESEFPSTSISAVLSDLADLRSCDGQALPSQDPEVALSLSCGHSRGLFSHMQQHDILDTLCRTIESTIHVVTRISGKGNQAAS

O=C(CCl)N1c2ccccc2NC(=O)C12CCCC2
inactive: USP34 -0.193 | USP36 0.111 | USP38 0.18 | USP39 0.678 | USP4 -0.0657
